# Measurements as given in PubChem BioAssay (NCI).
# This is part of a sample that, as a whole, favours compounds with a hit. Of some 79,000 tested, about 15% had one in any assay. A number with no mark means an inactive call. Calls of active or inactive are those of the source. Cut-off read from the data, not from the text of the source: active = growth inhibition above about 70%; inactive = the rest.
# Experiments:
# [1] = NCI Yeast Anticancer Drug Screen. Data for the rad52 strain (AID 147);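 note: 0% = growth of vehicle-treated control cultures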; details: S. cerevisiae rad52 mutant growth inhibition, hits give high values
# Method in brief: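 Yeast strain carrying a DNA damage repair alteration was exposed to test compounds. Growth inhibition was measured relative to vehicle-treated controls.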
# [2] = NCI Yeast Anticancer Drug Screen. Data for the wt1 strain (AID 149);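 note: 0% = growth of vehicle-treated wt1 cultures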; details: S. cerevisiae wt1 strain (SPY 50644) growth inhibition, hits give high values
# Method in brief: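 Growth inhibition read against vehicle controls after compound exposure of the wt1 yeast strain.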
# [3] = NCI Yeast Anticancer Drug Screen. Data for the mgt1 strain (AID 153); details: S. cerevisiae mgt1 mutant growth inhibition, hits give high values
# Method in brief: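 Yeast mgt1 strain (DNA repair/cell-cycle alteration panel) exposed to compounds; growth inhibition measured relative to vehicle-treated controls.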
# [4] = NCI Yeast Anticancer Drug Screen. Data for the rad50 strain (AID 155);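 note: 0% = growth of vehicle-only cultures of the same strain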; details: S. cerevisiae rad50 strain growth inhibition, hits give high values
# Method in brief: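 Readout: growth inhibition relative to vehicle-treated cultures. Compound exposure was carried out in a genetically defined yeast strain deficient in DNA damage repair.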
# [5] = NCI Yeast Anticancer Drug Screen. Data for the mec2-1 strain (AID 157); details: S. cerevisiae mec2-1 strain, hits give high values
# Method in brief: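 mec2-1 yeast strain, carrying an alteration in DNA damage repair or cell cycle control, was exposed to compounds; growth inhibition was measured relative to vehicle-treated controls.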
# [6] = NCI Yeast Anticancer Drug Screen. Data for the rad14 strain (AID 159);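 note: 0% = growth of vehicle-treated control cultures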; details: S. cerevisiae rad14 strain growth inhibition, hits give high values
# Method in brief: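 Growth inhibition vs vehicle controls; genetically altered yeast strain (DNA damage repair defect) treated with test compounds.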
# [7] = NCI Yeast Anticancer Drug Screen. Data for the sgs1 mgt1 strain (AID 161);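 note: 0% = growth of cultures given vehicle only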; details: S. cerevisiae sgs1 mgt1 strain, hits give high values
# Method in brief: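 Yeast cells carrying a defined DNA-repair defect were exposed to test compounds. Growth inhibition was measured relative to vehicle-treated controls.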
# [8] = NCI Yeast Anticancer Drug Screen. Data for the CLN2oe strain (AID 163);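 note: 0% = growth of vehicle-only control cultures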; details: S. cerevisiae CLN2oe strain, hits give high values
# Method in brief: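 Yeast cells carrying a defined cell-cycle control alteration were exposed to test compounds. Growth inhibition was scored against vehicle-treated control cultures.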
# [9] = NCI Yeast Anticancer Drug Screen. Data for the cln2 rad14 strain (AID 165);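 note: 0% = growth equal to vehicle treated cultures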; details: S. cerevisiae cln2 rad14 strain, hits give high values
# Method in brief: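 Yeast carrying cln2 and rad14 alterations (cell cycle control and DNA damage repair) were exposed to compounds. Growth inhibition was measured against vehicle-treated controls.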
# [10] = NCI Yeast Anticancer Drug Screen. Data for the bub3 strain (AID 167); details: S. cerevisiae bub3 mutant strain, hits give high values
# Method in brief: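 Readout: yeast growth inhibition, expressed relative to vehicle-only wells. The test organism is a mutant strain from a panel with lesions in DNA repair or checkpoint genes.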
# [11] = NCI Yeast Anticancer Drug Screen. Data for the wt2 strain (AID 169);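 note: 0% = growth of vehicle-treated yeast cultures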; details: S. cerevisiae wt2 strain growth inhibition, hits give high values
# Method in brief: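 Yeast cells were exposed to test compounds, and growth inhibition was measured relative to vehicle-treated controls.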
# [12] = NCI Yeast Anticancer Drug Screen. Data for the mlh1 strain (AID 171);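 note: 0% = growth of vehicle-treated control cultures of the same strain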; details: S. cerevisiae mlh1 strain growth inhibition, hits give high values
# Method in brief: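 Yeast carrying a defined genetic alteration in DNA damage repair or cell cycle control were exposed to test compounds. Growth inhibition was measured relative to vehicle-treated controls.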
# [13] = NCI Yeast Anticancer Drug Screen. Data for the sgs1 strain (AID 173);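 note: 0% = growth of vehicle-only control cultures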; details: S. cerevisiae sgs1 mutant, hits give high values
# Method in brief: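 Yeast mutant strains carrying defined defects in DNA damage repair or cell cycle control were exposed to test compounds. Growth inhibition was scored against vehicle-treated controls.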
# [14] = NCI Yeast Anticancer Drug Screen. Data for the mlh1 rad18 strain (AID 175); details: S. cerevisiae mlh1 rad18 strain growth inhibition, hits give high values
# Method in brief: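 Growth inhibition of the yeast strain was measured after compound exposure and expressed relative to vehicle-treated controls. The strain carries defined defects in DNA damage repair.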
# [15] = NCI Yeast Anticancer Drug Screen. Data for the rad18 strain (AID 177); details: S. cerevisiae rad18 mutant growth inhibition, hits give high values
# Method in brief: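 Yeast carrying a defined DNA damage repair alteration were exposed to compounds. Growth inhibition was expressed relative to vehicle-treated controls.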
# [16] = NCI Yeast Anticancer Drug Screen. Data for the rad50EPP+ strain (AID 151);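 note: 0% = growth of vehicle-treated control cultures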; details: S. cerevisiae rad50 mutant strain, hits give high values
# Method in brief: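 Yeast strain carrying rad50 alteration (rad50EPP+) exposed to compounds; growth inhibition measured relative to vehicle-treated controls.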
# [17] = at 5.0 µM (retest, dose inferred, filed as 0.5)
# [18] = at 50.0 µM (retest, dose inferred, filed as 5.0)
smiles,measurement,setting,value
CCCCCCCCCCCC(O)S(=O)(=O)O (stereo not drawn),growth inhibition,[1]; at 1.2 µM,0%
same,growth inhibition,[1]; at 3.7 µM,0%
same,growth inhibition,[1]; at 11.0 µM,-3%
same,growth inhibition,[1]; at 33.0 µM,2%
same,growth inhibition,[1]; at 100.0 µM,55%
same,growth inhibition,[2]; at 1.2 µM,-2%
same,growth inhibition,[2]; at 3.7 µM,-1%
same,growth inhibition,[2]; at 11.0 µM,-4%
same,growth inhibition,[2]; at 33.0 µM,1%
same,growth inhibition,[2]; at 100.0 µM,15%
same,growth inhibition,[3]; at 1.2 µM,-3%
same,growth inhibition,[3]; at 3.7 µM,0%
same,growth inhibition,[3]; at 11.0 µM,-2%
same,growth inhibition,[3]; at 33.0 µM,-1%
same,growth inhibition,[3]; at 100.0 µM,70% (active)
same,growth inhibition,[4]; at 1.2 µM,4%
same,growth inhibition,[4]; at 3.7 µM,3%
same,growth inhibition,[4]; [17],-13%
same,growth inhibition,[4]; at 11.0 µM,-2%
same,growth inhibition,[4]; at 33.0 µM,2%
same,growth inhibition,[4]; [18],20%
same,growth inhibition,[4]; at 50.0 µM,-3.6%
same,growth inhibition,[4]; at 100.0 µM,50%
same,growth inhibition,[5]; at 1.2 µM,-1%
same,growth inhibition,[5]; at 3.7 µM,0%
same,growth inhibition,[5]; [17],-17%
same,growth inhibition,[5]; at 11.0 µM,-2%
same,growth inhibition,[5]; at 33.0 µM,-1%
same,growth inhibition,[5]; [18],-23%
same,growth inhibition,[5]; at 50.0 µM,37.9%
same,growth inhibition,[5]; at 100.0 µM,74% (active)
same,growth inhibition,[6]; at 1.2 µM,3%
same,growth inhibition,[6]; at 3.7 µM,4%
same,growth inhibition,[6]; at 11.0 µM,2%
same,growth inhibition,[6]; at 33.0 µM,10%
same,growth inhibition,[6]; at 100.0 µM,95% (active)
same,growth inhibition,[7]; [17],-10%
same,growth inhibition,[7]; [18],17%
same,growth inhibition,[7]; at 50.0 µM,0.05%
same,growth inhibition,[8]; at 1.2 µM,-2%
same,growth inhibition,[8]; at 3.7 µM,-1%
same,growth inhibition,[8]; at 11.0 µM,-2%
same,growth inhibition,[8]; at 33.0 µM,-2%
same,growth inhibition,[8]; at 100.0 µM,66%
same,growth inhibition,[9]; [17],-5%
same,growth inhibition,[9]; [18],6%
same,growth inhibition,[9]; at 50.0 µM,-14.4%
same,growth inhibition,[10]; at 1.2 µM,1%
same,growth inhibition,[10]; at 3.7 µM,-1%
same,growth inhibition,[10]; [17],0%
same,growth inhibition,[10]; at 11.0 µM,-2%
same,growth inhibition,[10]; at 33.0 µM,0%
same,growth inhibition,[10]; [18],59%
same,growth inhibition,[10]; at 50.0 µM,7.55%
same,growth inhibition,[10]; at 100.0 µM,12%
same,growth inhibition,[11]; at 1.2 µM,-4%
same,growth inhibition,[11]; at 3.7 µM,-9%
same,growth inhibition,[11]; at 11.0 µM,-7%
same,growth inhibition,[11]; at 33.0 µM,-11%
same,growth inhibition,[11]; at 100.0 µM,98% (active)
same,growth inhibition,[12]; at 1.2 µM,0%
same,growth inhibition,[12]; at 3.7 µM,0%
same,growth inhibition,[12]; at 11.0 µM,-2%
same,growth inhibition,[12]; at 33.0 µM,3%
same,growth inhibition,[12]; at 100.0 µM,94% (active)
same,growth inhibition,[13]; at 1.2 µM,1%
same,growth inhibition,[13]; at 3.7 µM,-2%
same,growth inhibition,[13]; at 11.0 µM,-12%
same,growth inhibition,[13]; at 33.0 µM,6%
same,growth inhibition,[13]; at 100.0 µM,96% (active)
same,growth inhibition,[14]; [17],7%
same,growth inhibition,[14]; [18],39%
same,growth inhibition,[14]; at 50.0 µM,17.4%
same,growth inhibition,[15]; at 1.2 µM,1%
same,growth inhibition,[15]; at 3.7 µM,1%
same,growth inhibition,[15]; at 11.0 µM,-2%
same,growth inhibition,[15]; at 33.0 µM,-1%
same,growth inhibition,[15]; at 100.0 µM,90% (active)
Oc1[nH]c2ccccc2c1N=NC(=S)N1CCCCC1,growth inhibition,[1]; at 1.2 µM,6%
same,growth inhibition,[1]; at 3.7 µM,11%
same,growth inhibition,[1]; at 11.0 µM,19%
same,growth inhibition,[1]; at 33.0 µM,97% (active)
same,growth inhibition,[1]; at 100.0 µM,98% (active)
same,growth inhibition,[2]; at 1.2 µM,-1%
same,growth inhibition,[2]; at 3.7 µM,0%
same,growth inhibition,[2]; at 11.0 µM,4%
same,growth inhibition,[2]; at 33.0 µM,90% (active)
same,growth inhibition,[2]; at 100.0 µM,98% (active)
same,growth inhibition,[16]; at 1.2 µM,6%
same,growth inhibition,[16]; at 3.7 µM,16%
same,growth inhibition,[16]; at 11.0 µM,28%
same,growth inhibition,[16]; at 33.0 µM,39%
same,growth inhibition,[16]; at 100.0 µM,58%
same,growth inhibition,[4]; at 1.2 µM,5%
same,growth inhibition,[4]; at 3.7 µM,11%
same,growth inhibition,[4]; [17],11%
same,growth inhibition,[4]; at 11.0 µM,13%
same,growth inhibition,[4]; at 33.0 µM,97% (active)
same,growth inhibition,[4]; [18],99% (active)
same,growth inhibition,[4]; at 50.0 µM,75.5% (active)
same,growth inhibition,[4]; at 100.0 µM,98% (active)
same,growth inhibition,[5]; at 1.2 µM,4%
same,growth inhibition,[5]; at 3.7 µM,6%
same,growth inhibition,[5]; [17],41%
same,growth inhibition,[5]; at 11.0 µM,23%
same,growth inhibition,[5]; at 33.0 µM,97% (active)
same,growth inhibition,[5]; [18],98% (active)
same,growth inhibition,[5]; at 50.0 µM,80.4% (active)
